The compounds below were run on MAP4K4. Details: concentration: 1 μM, replicates: in singlicate; n = 1.
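Further: KINOMEscan kinase panel screen.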

SMILES	%Inh [%]
O=C(Nc1n[nH]c2cc(-c3cccc(F)c3)ccc12)C1CC1 [SB-735464]	42
Cc1nnc(-c2ccc(C)c(-c3ccc(C(=O)Nc4ccc(NS(C)(=O)=O)cc4)cc3)c2)o1 [GW702865]	0
CNc1ncnc2[nH]ncc12 [SKF-18355]	0
Cc1cccc(-c2nc(-c3ccc(S(C)(=O)=O)cc3)sc2-c2ccncc2)c1	30
Nc1nc(-c2ccc3c(N)n[nH]c3c2)cc(N2CCCC2)n1 [GSK2227430]	0
Fc1ccc(-c2ncn(CCCN3CCOCC3)c2-c2cccnc2)cc1 [SB-211743]	0
[2H]C([2H])(c1cccc(C(F)(F)F)c1C)n1ccn2c(=O)nc(N3CCOCC3)cc12 [GSK2336394]	6
c1ccc(-c2cc(-c3c[nH]nc3-c3ccccn3)ccn2)cc1 [GW576604]	22
CCc1nc(-c2cccc(C)c2)c(-c2ccnc(NCc3ccccc3)c2)s1	12
Cn1ccc2ncnc(Oc3ccc(NC(=O)Nc4ccncc4)c(Cl)c3)c21	0
COCCNC(=O)c1ccc(-c2cc(C(=O)NC3CC3)cc(F)c2C)cc1 [GW868318]	3
O=C1NC(=O)C(N2CCc3ccccc32)=C1c1cccc(Cl)c1 [SB-408010]	0
CN(C1=C(c2ccccc2)C(=O)NC1=O)c1ccccc1 [SB-334860]	16
NCC(NC(=O)c1cc(-c2cn[nH]c2)c(-c2ccnc3[nH]ccc23)s1)c1ccccc1.O=C(O)C(F)(F)F.O=C(O)C(F)(F)F (stereo not drawn) [GSK1325775]	31
COc1ccc(Nc2nccc(N3CCC(NC(=O)Nc4cccc(C(C)=O)c4)C3)n2)cc1 (stereo not drawn) [GSK1379731]	8
Cn1cc(-c2ccc3c(c2)CCN3C(=O)Cc2ccccc2Cl)c2c(N)ncnc21 [GSK2608885]	58
O=c1cc(N2CCOCC2)nc2n(Cc3cccc(F)c3)ccn12 [GSK2297430]	9
CN(C(=O)c1ccc(-c2cc(-c3c[nH]nc3-c3ccccn3)ccn2)cc1)C1CCOCC1 [GW810083]	9
CC(=O)Nc1ccc(COc2ccc(Nc3ccnc4cc(-c5ccccn5)ccc34)cc2)cc1.Cl [GW440148]	0
NS(=O)(=O)c1cccc(-c2ccc3nccc(-c4cccc(S(N)(=O)=O)c4)c3c2)c1 [GW867253]	0
N#Cc1c(N2CCOCC2)sc(-c2ccn[nH]2)c1-c1ccc(Cl)cc1	0
